From PubChem BioAssay
TR SRC2 fluor cs: Texas Red fluorescence interference in TRb-SRC2 counter-screen; 280,000 tested, 0.29% active; Potency, µM (series often up to 106 µM); TRb/SRC2 Texas Red total fluorescence interference; active = well fitted curve in either direction with a large enough effect; inconclusive = small, poorly fitted or top-dose-only effect
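Human TRb ligand-binding domain at 0.6 uM with 20 nM Texas Red SRC2 peptide in Tris buffer containing 1 uM T3 and 5% DMSO, incubated with compound 5 h at ambient temperature. Total fluorescence (555/632 nm) calculated as parallel + 2 × perpendicular.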
TRb-SRC2 inh: disrupts binding of human TR beta to SRC2 | 280,000 tested, 0.065% active | Potency, µM (doses to about 106 µM), hits mostly inhibitors | AID 1469 | P10828 | TRbeta-SRC2 peptide binding, fluorescence polarization; receptor liganded with 1 µM T3; also: nearly all actives have a fitted effect of over 50% in size
Target sequence (P10828 whole entry, looked up): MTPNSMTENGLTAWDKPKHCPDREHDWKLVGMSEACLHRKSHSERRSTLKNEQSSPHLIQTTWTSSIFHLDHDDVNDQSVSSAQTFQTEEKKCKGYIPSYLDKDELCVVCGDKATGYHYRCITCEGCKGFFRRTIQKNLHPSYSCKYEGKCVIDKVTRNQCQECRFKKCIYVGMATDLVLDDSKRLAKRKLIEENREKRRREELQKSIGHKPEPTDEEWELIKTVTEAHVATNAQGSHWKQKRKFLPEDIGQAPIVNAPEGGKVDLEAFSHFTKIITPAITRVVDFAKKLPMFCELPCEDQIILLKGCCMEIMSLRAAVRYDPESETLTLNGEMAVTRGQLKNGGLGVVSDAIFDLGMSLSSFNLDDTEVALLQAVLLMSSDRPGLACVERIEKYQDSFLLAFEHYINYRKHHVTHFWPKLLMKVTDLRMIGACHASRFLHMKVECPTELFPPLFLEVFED
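Human TRb LBD (0.6 uM) plus Texas Red-labeled SRC2 peptide (20 nM), 1uM T3, 5% DMSO, 5 hr at ambient temperature. Decreased polarization (555/632 nm) flags inhibition; data normalized to free and bound peptide controls.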
Tau fibril FP: blocks human tau fibril formation measured by polarization. 280,000 tested, 0.39% active. AID 1468. K18 P301L tau heparin fibrillization, Alexa594 FP, 6 h. P10636. Potency, µM (top dose mostly 57.7 µM), usual class: inhibitors; also: nearly all actives have a fitted effect of over 55% in size
Target sequence (P10636 561-689 P618L limits assumed): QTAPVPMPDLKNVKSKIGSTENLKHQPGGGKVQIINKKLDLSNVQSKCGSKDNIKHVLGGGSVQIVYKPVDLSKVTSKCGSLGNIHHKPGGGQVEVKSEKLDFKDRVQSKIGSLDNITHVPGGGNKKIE
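Read-out: fluorescence polarization of Alexa 594-labeled tau (0.24 uM), 555 nm excitation, 632 nm emission. Mixtures held 15 uM unlabeled K18 P301L, compound and 20 uM heparin, pH 7 acetate buffer, incubated 6 hr at 37 C.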
Tau fluor counter: counter-screen for tau fibril formation inhibitors; tau K18 P301L Alexa594 fluorescence, heparin fibrillization; Potency, µM (series often up to 57.7 µM); 280,000 tested, 0.93% active; also: nearly all actives have a fitted effect of over 55% in size
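Human tau K18 P301L (15 uM unlabeled, 0.24 uM Alexa 594-labeled) in 100 mM sodium acetate pH 7 with 20 uM heparin, 6 hr at 37 C. ThT 30 uM added, 1 hr ambient; Alexa 594 FP and total fluorescence read at 555/632 nm.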
Tau ThT inhib: tau fibrillization inhibition (ThT binding). 270,000 tested, 2.1% active. AID 1460. Potency, µM (titrated, usually from 57.4 µM), most hits filed as inhibitors. P10636. recombinant tau K18 P301L (four-repeat tau fragment), heparin-induced fibrillization, ThT fluorescence; also: nearly all actives have a fitted effect of over 55% in size
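Heparin-induced fibrillization of the P301L-mutant K18 repeat-domain fragment of human tau was followed by ThT binding in quantitative high-throughput format.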
Large screens that a line does not name were inactive; [ ] = dose if it differs, or a comment. In the library only some 3% were active in any assay of this set; here they are far more common. Unless noted, calls follow the shape of the dose curve; as a rule, active = well fitted curve in the direction sought with a large enough effect; inconclusive = small, poorly fitted or top-dose-only effect, or another doubt; inactive = no such curve, though single readings can be large; an effect the other way counts as inactive or inconclusive.

CCCCCOc1ccc(C(=O)N(Cc2ccccc2)C2CCS(=O)(=O)C2)cc1 (configuration not stated)	none
O=C(/C=C/c1ccc(N2CCCCC2)c([N+](=O)[O-])c1)c1ccc(O)cc1	Tau fibril FP inconclusive, Tau fluor counter 16µM[quencher], Tau ThT inhib 11µM
Cc1c(C(=O)N2CCCCC2)oc2ccc(S(=O)(=O)N3CC(C)CC(C)C3)cc12 (configuration not stated)	Tau fibril FP 20µM, Tau fluor counter inconclusive, Tau ThT inhib inconclusive
CCOC(=O)C1C(C(=O)OC)=C(c2ccc(F)cc2)c2ccc(OC)cc2N1S(=O)(=O)C(F)(F)F (configuration not stated)	none
COc1cc2cc[n+]3cc4c(OC)c(OC)ccc4cc3c2cc1OC	Tau fibril FP inconclusive, Tau fluor counter inconclusive, Tau ThT inhib inconclusive
O=[N+]([O-])c1ccc(O)c(-c2nc(-c3ccccc3)c(-c3cccs3)[nH]2)c1	Tau fluor counter 11.2µM[quencher], Tau ThT inhib 20µM
COc1ccc(CC(=O)Nc2ccc(S(=O)(=O)Nc3cc(C)on3)cc2)cc1OC	none
CCOC(=O)C1=C(CSc2nc3c(cc2C#N)CN(C)CC3)OC(N)=C(C#N)C1c1ccccc1 (configuration not stated)	Tau fluor counter inconclusive, Tau ThT inhib 28µM
Cc1nn(-c2cccc(Cl)c2)c2c1C(c1ccncc1)C(C#N)=C(N)O2 (configuration not stated)	Tau fluor counter inconclusive, Tau ThT inhib inconclusive
COc1ccc(NC(=O)c2oc3ccccc3c2NC(=O)c2cc(C)cc(C)c2)c(OC)c1	Tau fluor counter inconclusive
S=C(Nc1ccc(Cl)c(Cl)c1)NC1CCN(Cc2ccccc2)CC1	Tau fibril FP 25µM, Tau fluor counter inconclusive
FC(F)(F)c1cccc(NC(=S)Nc2cccc(NC(=S)Nc3cccc(C(F)(F)F)c3)n2)c1	Tau fibril FP 20µM, Tau fluor counter 12.6µM[quencher]
CCCCCCCC1=CC2=CC(=O)C(C)(O)C(=O)C2=CN1CCCC (configuration not stated)	none
CCc1ccc(NC(=O)c2sc3nc(C)c(Cl)c(C)c3c2NC(=O)c2ccccc2OC)cc1	TR SRC2 fluor cs 10µM[quencher], Tau ThT inhib inconclusive
CCOc1ccc2nc(N3C(=O)CNC3=S)sc2c1	none (no result: Tau ThT inhib)
COc1ccc(NC(=O)/C(C#N)=C/C=C/c2ccco2)cc1	Tau ThT inhib 7.08µM
COc1ccc(NC(=O)CSc2nc(-c3ccccc3)[nH]c2-c2ccccc2)cc1OC	Tau fluor counter 15.8µM[quencher], Tau ThT inhib inconclusive
COC(=O)C(N)Cc1ccc(O)cc1 (configuration not stated)	none
COCCCNC(=O)CSc1nc(-c2ccc(OC)c(OC)c2)[nH]c1-c1ccc(F)cc1	Tau fluor counter inconclusive, Tau ThT inhib inconclusive
Cc1nc2c(C)cccc2cc1C(=O)N/N=C/c1ccc(C(=O)O)cc1	none
COc1cc(C)ccc1OCCSc1nc2ccc(NC(C)=O)cc2s1	Tau fibril FP 25µM, Tau fluor counter inconclusive
CCOC(=O)c1cc(NC(=O)Nc2ccc(Br)cc2)c(C)nc1C	Tau fibril FP 18µM, Tau fluor counter inconclusive
CCN(CC)c1ccc(NC2=C(Cl)C(=O)c3ccccc3C2=O)cc1	TRb-SRC2 inh 28.2µM, Tau fibril FP 5.01µM, Tau fluor counter 2.24µM[quencher], Tau ThT inhib 2.82µM
COc1cc(OC)c2c(-c3cccc(-c4ccc(O)cc4)c3)cc(=O)oc2c1	Tau fibril FP inconclusive, Tau fluor counter 22.4µM[quencher], Tau ThT inhib inconclusive
O=C(Nc1cccc(C(F)(F)F)c1)Nc1ccc(N2CCCC2)c(S(=O)(=O)Nc2ccccc2Cl)c1	Tau fibril FP inconclusive, Tau fluor counter 2.5µM[quencher], Tau ThT inhib inconclusive
COc1ccc(NC(=O)/C(C#N)=C\c2ccc(N3CCOCC3)o2)cc1	Tau fluor counter inconclusive, Tau ThT inhib 12.6µM
COC(=O)C[C@H]1c2ccccc2C2=C(C[C@@H](C)[C@H]3C(=O)NC(=O)[C@@H]23)N1C(=O)OC	none
N#C/C(=C\c1ccc(N2CCOCC2)o1)C(=O)Nc1ccc(O)cc1	Tau ThT inhib 14.1µM
OCC1OC(C#Cc2ccccc2)C=CC1OCc1ccccc1 (configuration not stated)	none
Cc1ccccc1OCCSc1nc2ccc(NC(=O)c3cccs3)cc2s1	Tau fibril FP 10µM, Tau fluor counter inconclusive
Cc1c(O)ccc(/C(Cc2ccc3ccccc3n2)=N\O)c1O	none
Cc1nn(-c2ccccc2)c2c1C(c1ccc(O)c(O)c1)N1C(=N2)C(Nc2ccccc2)=Nc2ccccc21 (configuration not stated)	Tau fluor counter 14µM[quencher], Tau ThT inhib inconclusive
CNC(=O)C1CCC(Cn2c(=O)c3sccc3n(CC(=O)Nc3cc(F)ccc3F)c2=O)CC1 (configuration not stated)	none
CCC(C)NC(=O)c1ccc2c(c1)nc1n2CCCCC1 (configuration not stated)	none
Nc1ccc2c(c1)C(=O)C(=O)c1ccccc1-2	none
CC(=O)C(Cl)C(=O)Nc1ccccc1 (configuration not stated)	Tau fibril FP inconclusive, Tau ThT inhib 25µM
Clc1ccc(/C=N/c2c(-c3ccco3)nc3ccccn23)cc1	Tau fibril FP inconclusive, Tau fluor counter 25.1µM[quencher], Tau ThT inhib 25.1µM
CC(=O)Oc1cc2cccc(OC(C)=O)c(=O)c2c(OC(C)=O)c1OC(C)=O	Tau fibril FP 15.8µM, Tau fluor counter 8.91µM[quencher], Tau ThT inhib 3.55µM
CCn1c(CSc2nnc(-c3ccncc3)n2CCOC)nc2cc(C(=O)O)ccc21	TR SRC2 fluor cs 50.1µM[fluorescent], TRb-SRC2 inh 12.6µM
N#CC1=C2SCN(C3CCCCC3)CN2C(=O)CC1c1ccc(Cl)cc1 (configuration not stated)	Tau fibril FP inconclusive, Tau ThT inhib 28µM
Cc1cc(N2CCOCC2)ccc1/C=C1\SC(=O)N(C(C)C)C1=O	Tau fluor counter inconclusive, Tau ThT inhib inconclusive
O=C(O)CCc1ccccc1OC(=O)c1ccccc1	none (no result: Tau ThT inhib)
CCC(C)C(=O)N1c2ccccc2C(=C2SC(C(=O)OC)=C(C(=O)OC)S2)C(=S)C1(C)C (configuration not stated)	Tau fibril FP inconclusive, Tau fluor counter inconclusive, Tau ThT inhib 4µM
CSCC[C@@H]1NC(=O)C/C=C\[C@@H](C)COC(=O)[C@@H](CCSC)NC(=O)C/C=C\[C@@H](C)COC1=O	Tau fluor counter inconclusive, Tau ThT inhib inconclusive
CCOC(=O)C12CC1/C(=N/O)c1ccccc1O2 (configuration not stated)	none
O=C(Nc1ccc(N2CCCC2)cc1)c1cccc(F)c1	Tau fibril FP inconclusive, Tau fluor counter inconclusive, Tau ThT inhib 13µM
COc1ccccc1CNc1ccc(N2CCCCC2)cc1	Tau fibril FP inconclusive, Tau fluor counter inconclusive, Tau ThT inhib 22.4µM
COc1cccc(NC(=O)c2sc(-n3nc(C)c(Cc4ccccc4Cl)c3C)nc2C)c1	none
Cc1ccccc1C(=O)Nc1ccc2nc(SCCOc3ccccc3)sc2c1	Tau fibril FP inconclusive
CCN1CCN(c2cc(C)c3cc(NC(=O)c4cccc(OC)c4)ccc3n2)CC1	Tau fluor counter inconclusive (no result: Tau ThT inhib)
c1ccc(-n2ncc3c(NC4CCCC4)ncnc32)cc1	none
CCn1c2ccccc2c2cc(NC(=O)c3cccc(OC)c3)ccc21	Tau fluor counter 12.6µM[quencher], Tau ThT inhib inconclusive
CC(C)C[C@@H](CC(=O)N[C@@H](CCCN)CC(=O)N[C@@H]1CCNC[C@H]1C(=O)N[C@H](CC(=O)N[C@@H](CCC(=O)O)CC(=O)O)Cc1ccccc1)NC(=O)[C@@H]1CCCC[C@H]1N	none
COc1ccc2cc(C(N)=O)c(=Nc3ccccc3)oc2c1	none
Cc1ccccc1Nc1c(-c2ccc(O)cc2)nc2c(C)cccn12	Tau fluor counter 25.1µM[quencher], Tau ThT inhib inconclusive
O=[N+]([O-])c1ccccc1NCc1c(O)ccc2ccccc12	Tau fluor counter 12.6µM[quencher], Tau ThT inhib inconclusive
Cc1c(Cl)cccc1NC(=O)CCCn1nc(C)c2sc3ccccc3c2c1=O	none
CC1=C(c2ccc(Cl)cc2)S(=O)(=O)N=C1N1CCC(C(=O)NCCc2ccco2)CC1	none
CC1=NN(c2ccccc2)C(=O)/C1=C/C=C/c1ccccc1	Tau fibril FP inconclusive, Tau fluor counter inconclusive, Tau ThT inhib 16µM
